The assay can be described thus: qHTS Assay for Lipid Storage Modulators (AID 1519). For activity change, negative = inhibition: % is set by controls: 0 for no effect and ±100 for the full control effect. Particulars: Drosophila S3 cells, BODIPY lipid droplet/cell ratio, laser cytometry, cells loaded with oleic acid. An excerpt: NIH Molecular Libraries Probe Production Centers Network [MLPCN]
NIH Chemical Genomics Center [NCGC]
Assay Submitter (PI): Beller, Mathias; Max-Planck-Institut fur Biophysikalische Chemie
NCGC Assay Overview: Storing lipids as a reservoir for energy or the anabolism of elementary metabolites is a common feature of probably all cells and is conserved from bacteria to humans. The universal cellular lipid storage organelle is the so-called lipid storage droplet (LD). Although ubiquitous, LDs share a simple structure composed of a hydrophobic core that harbors the storage lipids, which is shielded by a droplet-specific phospholipid monolayer to which proteins are attached. The current model of LD biogenesis involves an incorporation of the lipid core into the membrane leaflets of the endoplasmic reticulum (ER) followed by a subsequent budding-like maturation of a LD, which ultimately pinches off. Once released, LD volume can increase by localized lipogenesis or fusion of existing droplets. Storage lipids are re-mobilized enzymatically by lipase activity. Lipase regulation in the adipocyte is heavily studied and involves multiple components including catecholamine signaling, the LD-associated proteins Perilipin and comparative gene identification-58 (CGI-58) and at least two lipases named hormone sensitive lipase (HSL) and adipocyte triglyceride lipase (ATGL). LD regulation outside of the adipocyte is poorly understood and only few components are known. However, there is an urgent need to learn more about ectopic fat depots as mislocalized storage of lipids, for example in the liver or muscle, is an eminent health problem associated with insulin resistance or the metabolic syndrome. We developed a laser-scanning cytometer assay to enable 1,536-well screening and combined the results of the small molecules screen with an RNAi database based on lipid storage.
NCGC Assay Protocol Summary:
We dispensed 4 uL of cells at 1.25 x 10^6 cells/mL into LoBase Aurora COC 1,536-well plates (black walled, clear bottom) with a bottle-valve solenoid-based dispenser (Aurora) to obtain 5,000 cells/well. Triacsin C (Sigma-Aldrich T-4540), an inhibitor of long-chain fatty acyl CoA synthetase that blocks synthesis of triglycerides, was used as a positive control for lipid under-storage. A total of 23 nL of compound solution of different concentrations were transferred to the assay plates using a Kalypsys pin tool equipped with a 1,536-pin array containing 10-nL slotted pins (FP1S10, 0.457-mm diameter, 50.8 mm long; V&P Scientific). One microliter of oleic acid (400 uM) was added, and the plate was lidded with stainless steel rubber gasket lined lids containing pinholes. […] Fluorescence was detected by excitation of the fluorophores with a 488-nm laser on an Acumen Explorer (TTP Lab Tech). The total intensity in channel 1 (500-530 nm) reflected lipid droplet accumulation. […] The ratio of the total intensity in PMT channel 1 over total intensity of channel 3 was also calculated. Percent activity was computed relative to an internal control (100% inhibited lipid droplet deposition due to the presence of 20 uM Triacsin C), which was added to 32 wells/plate.

The mark [1] stands for this setting: measured here: cell count channel max response.
[2] abbreviates: measured here: lipid channel max response.

Where “and” joins values, the source holds several entries; their conditions need not be identical. Equal entries are not always repeated. Results filed as inconclusive are left out. Calls of active or inactive are those of the source. Calls come from the whole dose curve.

As to `COc1ncnc(NS(=O)(=O)c2ccc(N)cc2)c1OC`, the activity change, negative = inhibition (at 25.7 µM (top of the series)) was -2.34% (inactive). Further, the max response reads like this: under setting [1], -20.8%; under setting [2], -23.2%.
With `COc1cnc(NS(=O)(=O)c2ccc(N)cc2)nc1`, the activity change, negative = inhibition is -0.0044% (inactive) (at 25.7 µM (top of the series)) and 4.6% (inactive) (at 57.5 µM (top of the series)). The max response was -12.6% and 15.3% under setting [1]; -11.3% and 19.8% under setting [2].
Regarding `Cc1cccc(N(C)C(=S)Oc2ccc3ccccc3c2)c1`, the activity change, negative = inhibition (at 25.7 µM (top of the series)) is 1.79% (inactive). Further, the max response reads like this: under setting [1], -7.01%; under setting [2], -5.23%.
With `CCCOc1ccc(C(=O)OCCN(CC)CC)cc1N`, the activity change, negative = inhibition (at 25.7 µM (top of the series)) is -0.0947% (inactive). In addition, the max response is, setting by setting: under setting [1], 10.6%; under setting [2], 9.95%.
In the case of `CCn1cc(C(=O)O)c(=O)c2cc(F)c(N3CCNCC3)nc21`, the activity change, negative = inhibition (at 25.7 µM (top of the series)) is 0.491% (inactive) and the activity change, negative = inhibition (at 57.5 µM (top of the series)) was 8.65% (inactive). Moreover, the max response runs as follows: under setting [1], 9.91% and 14.4%; under setting [2], 12.7% and 27.2%.
In the case of `COC(=O)Nc1nc2ccc(C(=O)c3ccccc3)cc2[nH]1`, the activity change, negative = inhibition (at 25.7 µM (top of the series)) was -15.3% (inactive). In addition, the max response was -1.6% under setting [1] and -17.4% under setting [2].
As to `CCCCCCNC(=O)n1cc(F)c(=O)[nH]c1=O`, the activity change, negative = inhibition (at 57.5 µM (top of the series)) is 8.3% (inactive). Moreover, the max response by setting is: under setting [1], 11.2%; under setting [2], 19.7%.
Regarding `COc1c(N2CCNC(C)C2)c(F)cc2c(=O)c(C(=O)O)cn(C3CC3)c12` (stereo unspecified), the activity change, negative = inhibition (at 57.5 µM (top of the series)) is 6.55% (inactive). Further, the max response reads like this: under setting [1], 19.6%; under setting [2], 29.5%.
`CCCc1cc(C(N)=S)ccn1`: the activity change, negative = inhibition (at 57.5 µM (top of the series)) is 6.18% (inactive). The max response by setting is: under setting [1], 8.06%; under setting [2], 15.8%.
For the compound `COC(=O)Nc1nc2ccc(S(=O)c3ccccc3)cc2[nH]1` (stereo unspecified), the activity change, negative = inhibition (at 57.5 µM (top of the series)) was 10.3% (inactive). For the same compound, the max response came to 14.2% under setting [1] and 29.6% under setting [2].
The matching figures for `COc1ccc(C(=O)CC(=O)c2ccc(C(C)(C)C)cc2)cc1`: 1.96% (inactive), -16.9% and -13.6%.
The like results for `O=c1oc2c(O)c(O)cc3c(=O)oc4c(O)c(O)cc1c4c23` were, in that order, 8.32% (inactive), 18.5% and 32.6%.
The matching figures for `CC1=C(C(=O)O)N2C(=O)[C@@H](NC(=O)C(N)c3ccccc3)[C@H]2SC1` (stereo partly specified): 1.54% (inactive), -18.2% and -16%.
